Source: PubChem BioAssay
The source made the active and inactive calls. Unless noted, no rule for the calls is given here.

Experiments:
[1] = resazurin metabolic signal in HepG2 cells – cell-based, resazurin fluorescence, 24 h, PK04 Diversity Set, profiling panel (AID 1172); conditions: HepG2 viability, higher = more signal; also: test concentration not given here
[2] = budding yeast growth changes without added modifier – OD600, strain BY4716, 24 h, basal condition, primary screen (AID 1173); conditions: S. cerevisiae BY4716 growth, OD600, 24 h; higher = more signal, called active from +8 up or from −8 down
[3] = viability profiling in MM1S myeloma cells – cell-based, resazurin fluorescence, basal, 24 h, PK04 Diversity Set, profiling panel (AID 1174); conditions: higher = more signal, called active from +8 up or from −8 down;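 also: MM1S multiple myeloma cell line; test concentration not given here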
[4] = target: Dihydroorotate dehydrogenase (quinone), mitochondrial (Plasmodium falciparum (isolate 3D7)) (UniProt Q08210); assay: inhibition of P. falciparum DHODH – biochemical, C-terminal His tag, absorbance 600 nm, primary screen (AID 1175); conditions: PfDHODH enzyme, DCIP absorbance 600 nm; higher = more signal, called active from +8 up or from −8 down;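 also: recombinant parasite enzyme with a five histidine tag at its C terminus; test concentration not given here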
Chain of Dihydroorotate dehydrogenase (quinone), mitochondrial (Plasmodium falciparum (isolate 3D7)) (Q08210 whole entry, looked up): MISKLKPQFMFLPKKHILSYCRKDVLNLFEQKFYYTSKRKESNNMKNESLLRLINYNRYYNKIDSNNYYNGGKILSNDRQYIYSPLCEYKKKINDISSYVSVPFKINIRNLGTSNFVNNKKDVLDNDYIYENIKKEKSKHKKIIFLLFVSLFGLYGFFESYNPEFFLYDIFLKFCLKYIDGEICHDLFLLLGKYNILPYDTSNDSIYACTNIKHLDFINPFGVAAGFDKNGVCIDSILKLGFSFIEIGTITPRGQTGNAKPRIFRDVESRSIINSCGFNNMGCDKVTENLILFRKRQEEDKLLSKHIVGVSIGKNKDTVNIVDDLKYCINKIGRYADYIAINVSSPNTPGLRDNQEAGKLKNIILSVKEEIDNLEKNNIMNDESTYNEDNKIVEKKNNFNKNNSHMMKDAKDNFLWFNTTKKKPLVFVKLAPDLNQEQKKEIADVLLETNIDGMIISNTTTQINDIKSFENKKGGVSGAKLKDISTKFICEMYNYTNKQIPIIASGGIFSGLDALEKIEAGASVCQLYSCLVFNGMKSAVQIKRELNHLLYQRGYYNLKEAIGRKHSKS

[5] = inhibition of PAO1 biofilm formation – strain PAO1, LB-PBS medium, absorbance 600 nm, primary screen (AID 1176); also: test concentration not given here; conditions: P. aeruginosa PAO1 growth/biofilm, A600, 12 h; higher = more signal
[6] = growth modulation of vineyard yeast isolate – strain RM11-1a, OD600, basal, 24 h, primary screen (AID 1177);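 also: cultures grown under basal conditions with no added stressor; test concentration not given here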; conditions: S. cerevisiae RM11-1a growth, OD600, 24 h; higher = more signal, called active from +8 up or from −8 down
[7] = growth of efflux-deficient E. coli DRC39 – strain DRC39, OD650, 24 h, E. coli filamentation inducers, primary screen (AID 1178);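 also: growth measured as culture turbidity by optical density at 650 nm; test concentration not given here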; conditions: E. coli DRC39 acrAB, higher = more signal, called active from +8 up or from −8 down
[8] = growth of efflux-deficient E. coli DRC39 – strain DRC39, OD650, 48 h, E. coli filamentation inducers, primary screen (AID 1179);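 also: screen aims at cell division blockers that make cells filament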; conditions: E. coli DRC39 delta-acrAB growth, higher = more signal, called active from +8 up or from −8 down
[9] = viability profiling in RPMI8226 myeloma cells – cell-based, resazurin fluorescence, basal, 24 h, PK04 Diversity Set, profiling panel (AID 1180); conditions: higher = more signal;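 also: RPMI8826 multiple myeloma cell line at 5000 cells per well; test concentration not given here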
[10] = target: E3 ubiquitin-protein ligase XIAP (Homo sapiens) (UniProt P98170); assay: small molecules binding XIAP protein – biophysical, small-molecule microarray, fluorescence 635 nm, primary screen (AID 1181); conditions: higher = more signal;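 also: score merges 667 nm emission and signal to noise over triplicate slides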
Chain of E3 ubiquitin-protein ligase XIAP (Homo sapiens) (P98170 whole entry, looked up): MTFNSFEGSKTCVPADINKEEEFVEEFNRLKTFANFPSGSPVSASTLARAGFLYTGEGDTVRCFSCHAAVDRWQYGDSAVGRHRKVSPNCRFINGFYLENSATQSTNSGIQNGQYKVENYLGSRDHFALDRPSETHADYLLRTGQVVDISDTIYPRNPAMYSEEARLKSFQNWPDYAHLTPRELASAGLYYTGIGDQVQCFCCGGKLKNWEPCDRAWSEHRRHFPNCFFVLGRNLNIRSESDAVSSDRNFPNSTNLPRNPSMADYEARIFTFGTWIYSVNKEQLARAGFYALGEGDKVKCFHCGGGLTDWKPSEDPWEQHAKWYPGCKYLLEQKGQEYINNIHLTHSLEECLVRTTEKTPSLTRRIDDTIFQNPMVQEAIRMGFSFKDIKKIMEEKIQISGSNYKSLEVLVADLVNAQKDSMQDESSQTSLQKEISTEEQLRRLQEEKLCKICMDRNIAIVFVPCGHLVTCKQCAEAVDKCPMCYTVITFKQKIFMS

Structure (SMILES)	z-score [1]	z-score [2]	z-score [3]	composite z-score [4]	z-score [5]	z-score [6]	z-score [7]	z-score [8]	z-score [9]	composite z-score [10]
O=C1N(Cc2ccccc2)c2ccccc2[C@@H]2OC(c3ccc(OCCCO)cc3)=N[C@]12CCS(=O)(=O)c1ccccc1	-0.477	1.48 (inactive)	-0.444 (inactive)	-0.244 (inactive)	1.71 (inactive)	2.25 (inactive)	-0.0853 (inactive)	-0.292 (inactive)	-0.18	-0.0918
CCC(CC)C(O)C1C=CC2C(=O)NC(=O)C2N1Nc1ccc(Cl)cc1Cl (stereo not given)	-1.82	-3.65 (inactive)	-1.46 (inactive)	0.925 (inactive)	1.26 (inactive)	1.27 (inactive)	-0.682 (inactive)	-0.459 (inactive)	-1.52	0.0187
COCCOC(=O)N1C(=O)[C@@]2(c3ccccc31)[C@H](C(=O)N1CCc3cc(OC)c(OC)cc3C1)[C@H]1C(=O)O[C@H](c3ccccc3)[C@H](c3ccccc3)N1[C@@H]2c1ccc(OCCO)cc1	-0.484	1.26 (inactive)	-0.13 (inactive)	-0.76 (inactive)	2.41 (inactive)	2.61 (inactive)	-0.259 (inactive)	0.144 (inactive)	0.549	-0.0405
Cc1ccc(S[C@]2(C(=O)NCCCN(C)C)CC(=O)N(Cc3cc(C(F)(F)F)cc(C(F)(F)F)c3)[C@@H]2c2ccc(CO)cc2)cc1	-0.144	-1.33 (inactive)	-0.522 (inactive)	-0.132 (inactive)	0.621 (inactive)	-0.607 (inactive)	0.0957 (inactive)	-0.339 (inactive)	-0.402	0.164
CO[C@H]1O[C@H](CO)[C@@H](OC(=O)Nc2cccc(F)c2)[C@H](OC(=O)Nc2ccccc2)[C@@H]1OC(=O)Nc1ccccc1	-1.62	0.706 (inactive)	-2.56 (inactive)	0.127 (inactive)	0.758 (inactive)	0.666 (inactive)	-0.002 (inactive)	-0.0057 (inactive)	-2.4	0.0623
[N-]=[N+]=NCc1ccccc1C[C@]1(C(=O)N2CCCCC2)N=C(c2ccc(OCCCO)cc2)O[C@H]1c1ccccc1N=[N+]=[N-]	0.297	0.264 (inactive)	-2.36 (inactive)	0.168 (inactive)	0.426 (inactive)	0.875 (inactive)	0.173 (inactive)	-0.446 (inactive)	-2.4	-0.332
C=C(C)[C@@H]1CC=C(C(O)C2C=CC3C(=O)N(c4ccccc4)C(=O)C3N2Nc2ccccc2)CC1 (stereo not given in full)	-0.126	-1.81 (inactive)	0.272 (inactive)	-0.376 (inactive)	1.6 (inactive)	0.367 (inactive)	0.195 (inactive)	-0.0871 (inactive)	0.37	0.0997
CN1C(=O)C2C=CC(C(O)C3CC=CCC3)N(N(c3ccccc3)c3ccccc3)C2C1=O (stereo not given)	0.129	1.16 (inactive)	-1.17 (inactive)	-0.0647 (inactive)	0.599 (inactive)	0.595 (inactive)	-0.486 (inactive)	0.364 (inactive)	-1.06	-0.269
C=C(CCCC)/C(=C/C[C@@H](OC(C)=O)c1ccc(OCCO)cc1)c1cnc2ccccc2c1	0.54	-0.845 (inactive)	-0.267 (inactive)	-4.4 (inactive)	0.825 (inactive)	-0.81 (inactive)	1.85 (inactive)	1.49 (inactive)	0.445	-0.0228
CNS(=O)(=O)c1ccc(C)cc1	0.925	-1.13 (inactive)	0.68 (inactive)	-1.05 (inactive)	0.426 (inactive)	-1.4 (inactive)	0.738 (inactive)	0.774 (inactive)	-0.149	-0.328
CCOC(=O)C[C@H]1[C@H](OC(=O)c2ccc(C(=O)c3ccccc3)cc2)[C@@H](NC(=O)c2ccccc2)c2cc(OCCCO)ccc2N1C(=O)c1ccc2ccccc2n1	-0.524	0.47 (inactive)	-0.145 (inactive)	-0.0918 (inactive)	0.207 (inactive)	-0.0205 (inactive)	-0.674 (inactive)	-0.374 (inactive)	-0.0826	0.0997
C=C[C@H](C)[C@@H](OC(=O)Nc1ccc(OC)cc1)c1ccc(O)c2ccccc12	-1.31	-18.2 (active)	-4.56 (inactive)	-2.51 (inactive)	0.802 (inactive)	-21.8 (active)	1.42 (inactive)	0.525 (inactive)	-2.9	-0.196
O=C1c2ccccc2[C@](Cc2ccccc2I)(C(=O)NCCN2CCOCC2)[C@H](c2ccc(CO)cc2)N1Cc1ccccc1Cl	-0.322	-0.935 (inactive)	0.618 (inactive)	-0.0768 (inactive)	0.916 (inactive)	-0.0576 (inactive)	0.768 (inactive)	-0.108 (inactive)	0.304	-0.102
C=C(CCCC)/C(=C/C[C@H](OC(=O)c1ccncc1)c1ccccc1OCCO)c1cnc2ccccc2c1	0.381	-0.0677 (inactive)	-1.07 (inactive)	-2.03 (inactive)	1.23 (inactive)	-0.254 (inactive)	0.133 (inactive)	0.126 (inactive)	-0.64	-0.252
O=C1C2C=CC(C(O)Cc3ccccc3)N(n3cnnc3)C2C(=O)N1Cc1ccccc1 (stereo not given)	-0.957	0.341 (inactive)	-1.04 (inactive)	0.293 (inactive)	-0.253 (inactive)	0.656 (inactive)	-1.08 (inactive)	-1.13 (inactive)	-1.05	0.0328
COc1ccc([Si](C)(C)[C@@H]2[C@@H](CC(=O)N3CCC[C@H]3CO)O[C@]3(C(=O)N(c4ccccc4)c4ccccc43)[C@H]2C)cc1	0.733	-1.39 (inactive)	0.315 (inactive)	-1.27 (inactive)	-0.106 (inactive)	-1.2 (inactive)	0.193 (inactive)	0.258 (inactive)	0.729	0.217
Oc1ccc2cc[n+](Cc3sc4ccccc4c3Cl)cc2c1	-1.23	-0.225 (inactive)	-1.42 (inactive)	-0.427 (inactive)	-0.0748 (inactive)	0.474 (inactive)	-0.257 (inactive)	-0.952 (inactive)	-0.624	-0.0095
CN1C=C(C(=O)OCCS(C)(=O)=O)C(C(=O)OCCS(C)(=O)=O)=CC(c2ccc(CO)cc2)=CC1C1CC1 (stereo not given)	-0.15	-1.68 (inactive)	-0.83 (inactive)	-0.524 (inactive)	-0.447 (inactive)	0.0635 (inactive)	0.815 (inactive)	0.63 (inactive)	-0.189	-0.359
COCCOC(=O)N1C(=O)[C@@]2(c3cc(C#Cc4ccc(OC)cc4)ccc31)[C@H](c1ccccc1OCCO)N1[C@H](c3ccccc3)[C@H](c3ccccc3)OC(=O)[C@H]1[C@@H]2C(=O)NC[C@H](O)c1ccccc1	0.48	2.55 (inactive)	-0.444 (inactive)	-1.22 (inactive)	3.27 (inactive)	3.17 (inactive)	0.418 (inactive)	0.127 (inactive)	-0.82	-0.0421
CC(C)NC(=O)[C@@]1(C)c2ccccc2C(=O)N(Cc2cc(C(F)(F)F)cc(C(F)(F)F)c2)[C@H]1c1ccc(CO)cc1	0.121	0.0934 (inactive)	-1.21 (inactive)	0.356 (inactive)	0.224 (inactive)	0.784 (inactive)	0.162 (inactive)	0.23 (inactive)	-0.148	0.0868
CC1(C)[C@@H]2CC(C(O)C3C=CC4C(=O)N(Cc5ccccc5)C(=O)C4N3n3cnnc3)=C[C@H]1C2 (stereo not given in full)	0.883	1.22 (inactive)	-0.12 (inactive)	0.525 (inactive)	-0.445 (inactive)	1.29 (inactive)	-0.539 (inactive)	0.102 (inactive)	-0.192	0.136
COC(=O)[C@H](Cc1ccccc1)N[C@@H](/C=C/C1CC1)[C@H](O)Cc1ccccc1	0.717	-2.78 (inactive)	0.488 (inactive)	0.342 (inactive)	0.0117 (inactive)	0.584 (inactive)	-0.053 (inactive)	-0.181 (inactive)	0.484	-0.0559
COCCOC(=O)N1C(=O)[C@@]2(c3cc(C#CCCO)ccc31)[C@H](C(N)=O)[C@H]1C(=O)O[C@H](c3ccccc3)[C@H](c3ccccc3)N1[C@@H]2c1ccc(O)cc1	-0.256	-0.089 (inactive)	0.0773 (inactive)	-0.176 (inactive)	0.181 (inactive)	-0.204 (inactive)	0.125 (inactive)	-0.176 (inactive)	-0.104	0.142
COC(=O)[C@@]1(Cc2ccccc2)[C@H]2c3cc(C(=O)N4CCCC4)n(Cc4ccc(S(C)(=O)=O)cc4)c3C[C@H]2CN1C(=O)c1ccccc1	-0.837	0.912 (inactive)	-0.774 (inactive)	-0.467 (inactive)	0.206 (inactive)	-0.33 (inactive)	-1.33 (inactive)	-0.195 (inactive)	-1.14	-0.105
COCCOC(=O)N1C(=O)[C@@]2(c3cc(C#CCC(C(=O)OC)C(=O)OC)ccc31)[C@H](C(=O)Nc1nc3ccccc3s1)[C@H]1C(=O)O[C@H](c3ccccc3)[C@H](c3ccccc3)N1[C@@H]2c1ccccc1OCCO	-0.397	1.3 (inactive)	-1.38 (inactive)	-0.715 (inactive)	2.96 (inactive)	2.8 (inactive)	0.0871 (inactive)	0.642 (inactive)	-0.39	0.109
